Test systems include NCI-H23 lung; NCI-H226 lung; NCI-H322M lung; HOP-62 NSCLC; NCI-H460 lung; HOP-92 NSCLC; NCI-H522 lung; 786-0 renal; COLO 205 colon; DU-145 prostate; K-562 leukemia; MALME-3M melanoma; MDA-MB-231 breast; RXF 393 renal; SF-268 CNS; SF-295 CNS; SF-539 CNS; UACC-257 melanoma; M14 melanoma; A549/ATCC NSCLC.
Holding throughout (assay): NCI-60 one-dose screen, 48 h (100 = growth as untreated, 0 = no growth, -100 = all killed)
What all share (conditions): 10 µM unless noted

About 83,000 compounds went through this panel and 20% of them were active in at least one assay; those are over-represented in the sample as a whole.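 A percent growth of 40 corresponds to 60% growth inhibition; 0 means no net growth; -100 means all cells died. Active threshold: below 10.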 Unmarked numbers belong to inactive results. The source made the active and inactive calls.

The source of these data is PubChem BioAssay (NCI).

For `O=C(/C=C/c1cccc([N+](=O)[O-])c1)c1ccc(Nc2nc(Nc3ccc(F)cc3)nc(Nc3ccc(Cl)cc3)n2)cc1`, the growth in the assay on NCI-H23 lung is 81.4%; with NCI-H226 lung, 87.2%; in the assay on NCI-H322M lung, 87.6%; in the assay with HOP-62 NSCLC, 151%; in the assay on NCI-H460 lung, 91.9%; in the assay on HOP-92 NSCLC, 50.9%. The growth is 82.8% with NCI-H522 lung; 99.4% with 786-0 renal; 91.2% with COLO 205 colon; 106% in the assay on DU-145 prostate; 70% in the assay with K-562 leukemia; 105% in the assay with MALME-3M melanoma. In addition, the growth in the assay on MDA-MB-231 breast was 92.2%; in the assay on RXF 393 renal, 3.04% (active); with SF-268 CNS, 93.8%; in the assay with SF-295 CNS it was 84.8%; with SF-539 CNS it was 106%; in the assay with UACC-257 melanoma, 100%. The growth with M14 melanoma was 92.5%.
Turning to `COc1ccc2c(O)cc3c(c2c1)[C@H](CCl)CN3C(=O)c1cc2cc(NC(=O)CCN3CCOCC3)ccc2[se]1`, the growth with NCI-H23 lung is -50.7% (active); in the assay on NCI-H226 lung it was -12.5% (active); in the assay with NCI-H322M lung, -87.8% (active); in the assay on HOP-62 NSCLC, -79.7% (active); in the assay on NCI-H460 lung, -7.37% (active); in the assay with HOP-92 NSCLC, 94.8%. Further, the growth in the assay with NCI-H522 lung is -82.5% (active); in the assay with 786-0 renal, -59.8% (active); with COLO 205 colon it was -78.2% (active); in the assay with DU-145 prostate it was -0.877% (active); in the assay on K-562 leukemia, 70.1%; in the assay with MALME-3M melanoma, -88% (active). The growth with MDA-MB-231 breast is -58.4% (active); in the assay on RXF 393 renal, -88.4% (active); in the assay with SF-268 CNS, -42.7% (active); in the assay on SF-295 CNS it was -77.7% (active); in the assay with SF-539 CNS, -64.4% (active); in the assay with UACC-257 melanoma, -47.5% (active). Also, the growth with M14 melanoma is -71.1% (active).
As for `Cc1ccccc1NC(=O)Cn1cc(CN2CCN(c3ccnc4cc(Cl)ccc34)CC2)nn1`, the growth in the assay with NCI-H23 lung is 99.2%; in the assay with NCI-H226 lung, 90.9%; in the assay on NCI-H322M lung it was 103%; in the assay on HOP-62 NSCLC, 90.7%; in the assay with NCI-H460 lung, 98.6%; in the assay on HOP-92 NSCLC it was 68.5%. Besides, the growth in the assay with NCI-H522 lung was 102%; in the assay on 786-0 renal it was 104%; in the assay with COLO 205 colon, 99%; in the assay on DU-145 prostate, 105%; with K-562 leukemia it was 70%; in the assay with MALME-3M melanoma it was 109%. The growth was 83.1% with MDA-MB-231 breast; 102% with RXF 393 renal; 92.6% with SF-268 CNS; 100% with SF-295 CNS; 97.8% with SF-539 CNS; 109% in the assay with UACC-257 melanoma. Further, in the assay on M14 melanoma, the growth is 101%.
For `O=C(O)/C=C\C(=O)Nc1ccc2c(c1)Cc1cc(F)ccc1-2`, the growth in the assay on NCI-H23 lung was 95.9%; in the assay on NCI-H226 lung it was 98.3%; with NCI-H322M lung, 99.7%; in the assay on HOP-62 NSCLC, 87.9%; in the assay on NCI-H460 lung, 110%; in the assay with HOP-92 NSCLC it was 97.5%. In addition, the growth in the assay on NCI-H522 lung is 90.9%; in the assay with 786-0 renal, 99.7%; in the assay with COLO 205 colon, 105%; in the assay on DU-145 prostate, 111%; with K-562 leukemia it was 104%; in the assay with MALME-3M melanoma it was 98.9%. The growth was 112% with MDA-MB-231 breast; 114% in the assay with RXF 393 renal; 96% with SF-268 CNS; 96.4% in the assay with SF-295 CNS; 94.9% in the assay on SF-539 CNS; 115% in the assay with UACC-257 melanoma. The growth in the assay on M14 melanoma is 96.4%.
On to `Cc1nc2c(c(-c3ccccc3)n1)Cc1c(ccc3ccccc13)O2`, for which the growth is 97.8% in the assay on NCI-H23 lung; 82.2% in the assay on NCI-H226 lung; 148% in the assay on NCI-H322M lung; 90.9% with HOP-62 NSCLC; 98.1% in the assay with NCI-H460 lung; 100% with NCI-H522 lung. The growth was 96% with A549/ATCC NSCLC; 98.7% with 786-0 renal; 100% in the assay on COLO 205 colon; 115% in the assay on DU-145 prostate; 132% in the assay on K-562 leukemia; 126% in the assay on MALME-3M melanoma. For the same compound, the growth with MDA-MB-231 breast is 83%; in the assay with RXF 393 renal, 105%; in the assay on SF-268 CNS, 94.8%; in the assay on SF-295 CNS, 112%; with SF-539 CNS, 96.7%; with UACC-257 melanoma, 113%. In addition, the growth with M14 melanoma was 104%.
For the compound `C#C[C@]1(O)CC[C@H]2[C@@H]3CC=C4c5sc(-c6ccccc6)nc5CC[C@]4(C)[C@H]3CC[C@@]21C`, the growth in the assay on NCI-H23 lung is 84.1%; in the assay on NCI-H226 lung it was 99.6%; with NCI-H322M lung it was 86.7%; with HOP-62 NSCLC, 99.5%; with NCI-H460 lung it was 75.5%; in the assay on NCI-H522 lung, 77.9%. For the same compound, the growth in the assay on A549/ATCC NSCLC is 101%; in the assay on 786-0 renal it was 42.9%; in the assay with COLO 205 colon, 116%; in the assay with DU-145 prostate, 96.1%; in the assay on K-562 leukemia it was 17.6%; with MALME-3M melanoma it was 97.5%. Also, the growth with MDA-MB-231 breast is 89%; in the assay with RXF 393 renal, 32.3%; in the assay with SF-268 CNS it was 83.4%; in the assay on SF-295 CNS, 41.4%; in the assay with SF-539 CNS, 31.6%; in the assay with UACC-257 melanoma, 84.6%. The growth in the assay on M14 melanoma is 78.9%.
As for `COc1ccc(S(=O)(=O)Oc2ccc(-c3sc4cc(OS(=O)(=O)c5ccc(OC)cc5)ccc4c3C(=O)c3ccc(OCCN4CCCCC4)cc3)cc2)cc1`, the growth in the assay with NCI-H23 lung is 104%; with NCI-H226 lung, 104%; in the assay on NCI-H322M lung, 98.5%; in the assay with HOP-62 NSCLC it was 95.8%; with NCI-H460 lung it was 105%; in the assay with NCI-H522 lung, 91.4%. For the same compound, the growth in the assay on A549/ATCC NSCLC is 88.2%; with 786-0 renal, 93%; with COLO 205 colon, 109%; in the assay on DU-145 prostate, 107%; with K-562 leukemia, 103%; in the assay with MALME-3M melanoma it was 92.3%. Further, the growth with MDA-MB-231 breast was 108%; in the assay on RXF 393 renal it was 110%; in the assay on SF-268 CNS it was 102%; with SF-295 CNS, 93.2%; in the assay with SF-539 CNS, 95.2%; in the assay on UACC-257 melanoma it was 93%. In addition, in the assay on M14 melanoma, the growth is 105%.
